Shown are actives, neighbours in structure and some others; about 7.8% of the full set was active somewhere.
Lassa entry inh – inhibitors of Lassa virus binding or cell entry. Lassa virus pseudotype entry inhibition, cell reporter. Potency, µM (series often up to 37.9 µM), for inactives: at the top dose activity change, negative = inhibition, most hits filed as inhibitors. 300,000 tested, 1.2% active; calls by dose curve; tested in HEK293 cells; also: potency is read from the fitted curve at half-maximal effect; nearly all actives have a fitted effect of over 50% in size
HCV inh – blocks hepatitis C virus | AID 651820 | 340,000 tested, 3.4% active | Potency, µM (highest dose often 41.8 µM), inactives show top-dose activity change, negative = inhibition, most hits filed as inhibitors | Huh7.5.1 HCVcc-Cre infection, luciferase reporter, 44 h; active = well fitted inhibition curve with a large enough effect; inconclusive = small, poorly fitted or top-dose-only effect, or another doubt; inactive = no such curve, though single readings can be large or run the other way; also: potency is read from the fitted curve at half-maximal effect
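Infectious HCVcc-Cre (~0.5 moi) was added to cells just after compound, with cells seeded 4 h earlier at 1,000 per well. Luciferase activity after 44 h culture reported infection; substrate was incubated 15 min at room temperature before reading.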
MARV entry inh – blocks Marburg virus binding to or entry into cells; Marburg virus pseudotyped entry inhibition, cell reporter; Potency, µM (titrated, usually from 37.8 µM), without a hit: top-dose activity change, negative = inhibition, usual class: inhibitors; 300,000 tested, 1.8% active; AID 540276; calls by dose curve; tested in HEK293 cells; also: potency is read from the fitted curve at half-maximal effect
VACV mCherry inh – inhibitors of vaccinia virus infection (mCherry reporter signal) | Vaccinia virus mCherry reporter infection, fluorescence | Potency, µM (top dose mostly 36.5 µM), inactives show at the top dose activity change, negative = inhibition, usual class: inhibitors | 310,000 tested, 0.63% active; calls by dose curve; tested in A549 cells; also: potency is read from the fitted curve at half-maximal effect; nearly all actives have a fitted effect of over 35% in size
Vaccinia Venus – vaccinia inhibition (Venus reporter); Vaccinia virus Venus reporter expression, fluorescence; 330,000 tested, 0.46% active; Potency, µM (doses to about 36.5 µM), inactives show at the highest dose activity change, negative = inhibition, actives largely listed as inhibitors; calls by dose curve; tested in A549 cells; also: potency is read from the fitted curve at half-maximal effect; nearly all actives have a fitted effect of over 30% in size
HCMV antiviral – blocks human cytomegalovirus replication; HFF cells, HCMV-luciferase reporter, 72 h; stronger effect = lower value; activity change, negative = inhibition, % at 57.5 µM; 410,000 tested, 4.5% active; in the data active = activity change below about -60%; inconclusive = no clear call, values can overlap the other calls; inactive = above about -39%
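Screen run at 2 compound doses on HFFs infected with reporter HCMV, MOI 1 PFU/cell. Luciferase activity from cell lysates at 72 h post infection gave inhibition relative to buffer-only and Salinomycin wells.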
* marks the source's active call; other numbers are inactive results; i = inactive; ? = inconclusive; . = not tested or not shown; [ ] = remark or other dose. % is scaled to controls: 0 for no effect and ±100 for the full control effect.

SMILES | Lassa entry inh | HCV inh | MARV entry inh | VACV mCherry inh | Vaccinia Venus | HCMV antiviral
Cc1csc(SCC(=O)c2cc(C)n(Cc3cccs3)c2C)n1 | 0.79µM* | 10µM* | 0.5µM* | -30% | ? | -94*
Cc1ccc(CN(C)C(=O)c2cccc(S(=O)(=O)N3CCN(c4ccccc4)CC3)c2)cc1 | ? | ? | ? | -28% | -10% | -39
O=C(C(=O)N1CCC(Cc2ccccc2)CC1)c1ccccc1Br | . | . | . | ? | -7% | -63*
CCN(CC)c1ccc(/C=N/NC(=O)c2cccc(S(=O)(=O)Nc3ccccc3OC)c2)cc1 | . | 11µM* | . | . | . | -16
Cc1cccc(N2C(=O)/C(=C/c3ccc(N4CCN(C)CC4)o3)C(=O)NC2=S)c1C | -12% | 10% | -15% | -10% | 33% | -64*
Cc1cccc(/C=C/c2onc(C)c2[N+](=O)[O-])n1 | -28% | ? | -4%[46.1 µM] | -10%[7.34 µM] | -14%[7.34 µM] | -109*
c1ccc2c(CSc3ncnc4nc[nH]c34)cccc2c1 | ? | ? | -12%[46.1 µM] | i | -7% | -69*
COc1ccc(CC(=O)NCC2(c3ccc(OC)c(OC)c3)CCCC2)cc1 | 5% | -8% | ? | -9% | -8% | -3
C=CCNC(=O)c1c[nH]c2ccc(S(=O)(=O)N(C)c3ccc(OCC)cc3)cc2c1=O | . | ? | . | . | . | -67*
O=C(NC1CCCC1)c1ccc2c(c1)N(Cc1ccccc1)CCS2 | . | ? | . | . | . | -8
CC1=C(C(=O)Nc2ccc(C)cc2C)C(c2cccs2)n2nc(SCc3ccccc3Cl)nc2N1 (stereo not given) | -1%[46.1 µM] | . | -1%[46.1 µM] | -15% | -3% | -7
Cc1ccc(S(=O)(=O)N2CCN(c3ncnc4sccc34)CC2)cc1C | ? | 11µM* | ? | ? | ? | -72*
CCS(=O)(=O)N1CCc2cc(C(=O)NCc3ccccc3Cl)ccc21 | -16%[46.1 µM] | . | ? | -6% | -2% | 16
O=C(C[N+]1(CCO)CCOCC1)c1ccc2ccccc2c1 | . | . | . | 33% | -10% | .
COc1cc(C(=O)Nc2ccc(NC(=O)C3CCCCC3)nc2)cc(OC)c1OC | . | ? | -2%[46.1 µM] | -15% | -3% | -10
CCc1c(C)sc2nc(C(C)C)nc(SCC(=O)N3CCc4ccccc4C3)c12 | 21µM* | ? | ? | 29% | 29% | -90*
CCCCCCCCN1C(=O)[C@H](CC(=O)N2CCCCC2)C[C@@]2(C(=O)OC)CCCCC=C12 | . | . | . | i | -15% | -1
CN1CCN(c2ccccc2NC(=O)c2cccc([N+](=O)[O-])c2)CC1 | . | -9% | . | . | . | 10
Brc1ccc(-c2csc(Nc3nc(-c4ccc(Br)cc4)cs3)n2)cc1 | -12%[46.1 µM] | -29% | -18%[46.1 µM] | ? | -10% | -87*
COc1cc(NC(=O)CCc2c(C)nc3c(c(C)nn3-c3ccccc3)c2C)cc(OC)c1OC | -11%[46.1 µM] | . | -3%[46.1 µM] | ? | -29% | 13
CCN(CC)CC(=O)Nc1ccc(-c2nc3cc(NC(=O)CN(CC)CC)ccc3o2)cc1 | 11% | -24% | 0.71µM* | . | -6% | 140
CC(C)(C)c1ccc(CN2N=Nc3ccccc3S2(=O)=O)cc1 | 11µM* | ? | ? | ? | ? | ?
Cc1cc(=O)n(Cc2ccc(Br)cc2F)c2c1c(C)nn2-c1ccccc1 | -4%[46.1 µM] | . | . | -7% | 3% | 0
O=C(Nc1ccc(C(=O)N2CCOCC2)cc1)c1cc(-c2cccnc2)nc2ccc(Cl)cc12 | ? | 7.9µM* | -5%[46.1 µM] | -6% | -14% | -69*
Cc1c(C)n(C)c2ccc(C(=O)NCCc3ccco3)cc12 | . | ? | . | . | . | -21
SMILES | Lassa entry inh | HCV inh | MARV entry inh | VACV mCherry inh | Vaccinia Venus | HCMV antiviral
O=C(N/N=C(\c1ccccc1)c1cccnc1)c1ccc(O)cc1 | -22%[46.1 µM] | 3% | -9%[46.1 µM] | i | -17% | 24
Cc1cc(C(C)(C)C)c(O)c(C)c1CC1=NCCN1 | -33% | -16% | 16µM* | -12% | -20% | -11
Cc1nc2ccccc2c2oc(C(=O)NCc3ccc4c(c3)OCO4)cc12 | . | 8.9µM* | . | ? | ? | ?
O=C(C/C=N\O)Nc1ccc(Oc2ccccc2)cc1 | 0%[46.1 µM] | -2% | -4%[46.1 µM] | ? | 8% | -32
COc1cccc(NC(=O)CCSc2nc(-c3ccco3)cc(C(F)(F)F)n2)c1 | 8%[46.1 µM] | . | -7%[46.1 µM] | -15% | -10% | -17
O=C(OCn1ncc(Br)c(Br)c1=O)c1ccccc1Cl | 11µM* | ? | 10µM* | ? | ? | .
CCC(=O)Nc1ccccc1-c1nc2ccccc2n(Cc2cccc(Br)c2)c1=O | -1%[46.1 µM] | . | -3%[46.1 µM] | -26% | ? | 4
COc1ccc2c(C)cc(SCC(=O)Nc3cc(C(N)=O)cc(C(N)=O)c3)nc2c1 | -13% | 4µM* | ? | i | -25% | -14
COc1ccc(/C=N/NC(=O)c2ccc(CSc3nc(C)cc(C)n3)cc2)c(OC)c1OC | 14% | ? | 5% | ? | -28% | ?
O=C(c1cc(C2CC2)nn1-c1ccccc1)N1CCN(S(=O)(=O)c2ccccc2)CC1 | ? | ? | -26% | -14% | -2% | ?
CCN1CCN(Cc2cccc(Oc3ccc(Cl)cc3)c2)CC1 | ? | 13µM* | ? | -1% | ? | 10
O=C(CN1CCC(NC(=O)Cc2ccccc2)CC1)Nc1ccccc1Br | ? | ? | 7% | . | . | -64*
CN1CCN(Cc2c(C(=O)N/N=C/c3cccc(Br)c3)nnn2-c2nonc2N)CC1 | . | 9% | . | . | . | -60*
COc1ccc(OC)c(S(=O)(=O)Nc2ccc(Oc3ccccc3)cc2)c1 | -2% | ? | -23% | . | . | -64*
COc1ccc(S(=O)(=O)c2c(O)c(C)cc(NC(=O)c3ccccc3)c2C(C)C)cc1 | -6%[46.1 µM] | . | -16%[46.1 µM] | 1% | -9% | -63*
N/C(=N\OC(=O)c1ccc2c(c1)OCO2)c1cccc(Br)c1 | . | 13% | ? | -7% | 4% | 62
COc1ccc(OCC(=O)Nc2ccc(OC)c(S(=O)(=O)N3CCCCC3)c2)cc1 | ? | 10µM* | ? | ? | ? | -25
Cc1ccc(C(=O)O[C@H](C(=O)O)[C@@H](OC(=O)c2ccc(C)cc2)C(=O)O)cc1 (tested in a mixture with another compound) | 8% | . | -1% | . | . | .
Cc1cc(C)c(S(=O)(=O)Oc2ccccc2[N+](=O)[O-])c(C)c1 | 3.2µM* | 10µM* | ? | ? | -27% | ?
Cc1ccc(-n2ncc(C(=O)NCCN3CCc4ccccc4C3)c2C2CCN(C(=O)OC(C)(C)C)CC2)cc1C | -6%[46.1 µM] | . | . | -12% | -22% | 0
CNCC/C=C1/c2ccccc2CSc2ccccc21 | ? | 10µM* | ? | ? | ? | -34
CO/N=C/NC(=O)N1OC[C@@H]2COc3ccc4ccccc4c3[C@@H]21 | 9% | -1% | -10% | . | -14% | 1
